Results taken from publication PMC11006913.

Biological target: ALX3 (Homo sapiens, UniProt O95076 139-225, N203Q)
Experiment: PBM; 200 nM protein, PBS
Details: dsDNA, one strand shown

Sequence of ALX3 (O95076 139-225 N203Q): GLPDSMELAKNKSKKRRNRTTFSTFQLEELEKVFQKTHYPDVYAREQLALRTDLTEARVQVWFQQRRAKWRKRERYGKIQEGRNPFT

In order of falling binding signal:
1. ATAATAAG  8.64 upbm affinity estimate (log intensity, higher = more binding, comparable within an allelic series)
2. TATAATAA  8.61 upbm affinity estimate (log intensity, higher = more binding, comparable within an allelic series)
3. TAATAATA  8.57 upbm affinity estimate (log intensity, higher = more binding, comparable within an allelic series)
4. ACTTATTA  8.57 upbm affinity estimate (log intensity, higher = more binding, comparable within an allelic series)
5. CATAATAA  8.54 upbm affinity estimate (log intensity, higher = more binding, comparable within an allelic series)
6. ATTAAAAT  8.53 upbm affinity estimate (log intensity, higher = more binding, comparable within an allelic series)
7. GCTTCGAC  7.77 upbm affinity estimate (log intensity, higher = more binding, comparable within an allelic series)

Biological target: ALX1 (Homo sapiens, UniProt Q15699 118-204, L144R)
Experiment: PBM; 200 nM protein, PBS
Details: dsDNA, one strand shown

Sequence of ALX1 (Homo sapiens, UniProt Q15699 118-204, L144R) (Q15699 118-204 L144R): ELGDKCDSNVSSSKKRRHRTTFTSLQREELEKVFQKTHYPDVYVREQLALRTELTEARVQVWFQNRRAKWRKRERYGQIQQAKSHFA

In order of falling binding signal:
1. ATTATTGA  10.3 upbm affinity estimate (log intensity, higher = more binding, comparable within an allelic series)
2. AATTGGTC  9.58 upbm affinity estimate (log intensity, higher = more binding, comparable within an allelic series)
3. ACATAATA  9.39 upbm affinity estimate (log intensity, higher = more binding, comparable within an allelic series)
4. CCGTATTA  8.73 upbm affinity estimate (log intensity, higher = more binding, comparable within an allelic series)
5. AAGACAAT  8.63 upbm affinity estimate (log intensity, higher = more binding, comparable within an allelic series)
6. CAATATTC  8.42 upbm affinity estimate (log intensity, higher = more binding, comparable within an allelic series)
7. ATAACTCC  8.38 upbm affinity estimate (log intensity, higher = more binding, comparable within an allelic series)
8. CCTTTAAC  8.36 upbm affinity estimate (log intensity, higher = more binding, comparable within an allelic series)
9. ATTGGAAA  8.23 upbm affinity estimate (log intensity, higher = more binding, comparable within an allelic series)
10. ACATTTAG  8.16 upbm affinity estimate (log intensity, higher = more binding, comparable within an allelic series)
11. AAATGGGA  8.01 upbm affinity estimate (log intensity, higher = more binding, comparable within an allelic series)
12. AGGCAAAT  7.93 upbm affinity estimate (log intensity, higher = more binding, comparable within an allelic series)
13. AGTTAGCC  7.7 upbm affinity estimate (log intensity, higher = more binding, comparable within an allelic series)
14. CTGAATTC  7.6 upbm affinity estimate (log intensity, higher = more binding, comparable within an allelic series)
15. AGAAGGGC  6.68 upbm affinity estimate (log intensity, higher = more binding, comparable within an allelic series)
16. CTCCTAGC  6.57 upbm affinity estimate (log intensity, higher = more binding, comparable within an allelic series)
17. AGCCACAG  6.52 upbm affinity estimate (log intensity, higher = more binding, comparable within an allelic series)
18. CGGCCGAG  6.51 upbm affinity estimate (log intensity, higher = more binding, comparable within an allelic series)
19. GACTCCCC  6.48 upbm affinity estimate (log intensity, higher = more binding, comparable within an allelic series)
20. CCAGACTC  6.47 upbm affinity estimate (log intensity, higher = more binding, comparable within an allelic series)
21. AGCCTTCG  6.46 upbm affinity estimate (log intensity, higher = more binding, comparable within an allelic series)
22. GCTGGCAC  6.45 upbm affinity estimate (log intensity, higher = more binding, comparable within an allelic series)
23. CGACTGCC  6.43 upbm affinity estimate (log intensity, higher = more binding, comparable within an allelic series)
24. CTGCTAGC  6.39 upbm affinity estimate (log intensity, higher = more binding, comparable within an allelic series)
25. CACCTTCG  6.38 upbm affinity estimate (log intensity, higher = more binding, comparable within an allelic series)
26. CTGGGCGA  6.37 upbm affinity estimate (log intensity, higher = more binding, comparable within an allelic series)
27. CCTACGCC  6.36 upbm affinity estimate (log intensity, higher = more binding, comparable within an allelic series)
28. CGACAGGC  6.36 upbm affinity estimate (log intensity, higher = more binding, comparable within an allelic series)
29. CCGACGCG  6.27 upbm affinity estimate (log intensity, higher = more binding, comparable within an allelic series)
30. CTGGAACC  6.18 upbm affinity estimate (log intensity, higher = more binding, comparable within an allelic series)

Biological target: ALX1 (Homo sapiens, UniProt Q15699 118-204)
Experiment: PBM; 200 nM protein, PBS
Details: dsDNA, one strand shown

Sequence of ALX1 (Homo sapiens, UniProt Q15699 118-204) (Q15699 118-204): as the sequence (Q15699 118-204 L144R) above, with R27L counted along it

In order of rising binding signal:
1. CTGGAACC  6.07 upbm affinity estimate (log intensity, higher = more binding, comparable within an allelic series)
2. CCAGACTC  6.13 upbm affinity estimate (log intensity, higher = more binding, comparable within an allelic series)
3. CGGCCGAG  6.15 upbm affinity estimate (log intensity, higher = more binding, comparable within an allelic series)
4. CGACAGGC  6.15 upbm affinity estimate (log intensity, higher = more binding, comparable within an allelic series)
5. GACTCCCC  6.25 upbm affinity estimate (log intensity, higher = more binding, comparable within an allelic series)
6. AGCCTTCG  6.29 upbm affinity estimate (log intensity, higher = more binding, comparable within an allelic series)
7. CACCTTCG  6.33 upbm affinity estimate (log intensity, higher = more binding, comparable within an allelic series)
8. CGACTGCC  6.37 upbm affinity estimate (log intensity, higher = more binding, comparable within an allelic series)
9. CTGCTAGC  6.42 upbm affinity estimate (log intensity, higher = more binding, comparable within an allelic series)
10. AGAAGGGC  6.45 upbm affinity estimate (log intensity, higher = more binding, comparable within an allelic series)
11. CCTACGCC  6.5 upbm affinity estimate (log intensity, higher = more binding, comparable within an allelic series)
12. CTCCTAGC  6.52 upbm affinity estimate (log intensity, higher = more binding, comparable within an allelic series)
13. GCTGGCAC  6.58 upbm affinity estimate (log intensity, higher = more binding, comparable within an allelic series)
14. AGCCACAG  6.67 upbm affinity estimate (log intensity, higher = more binding, comparable within an allelic series)
15. CCGACGCG  6.71 upbm affinity estimate (log intensity, higher = more binding, comparable within an allelic series)
16. CTGGGCGA  6.87 upbm affinity estimate (log intensity, higher = more binding, comparable within an allelic series)
17. CTGAATTC  7.82 upbm affinity estimate (log intensity, higher = more binding, comparable within an allelic series)
18. AGGCAAAT  8.18 upbm affinity estimate (log intensity, higher = more binding, comparable within an allelic series)
19. AGTTAGCC  8.29 upbm affinity estimate (log intensity, higher = more binding, comparable within an allelic series)
20. ATAACTCC  8.38 upbm affinity estimate (log intensity, higher = more binding, comparable within an allelic series)
21. AATCCACA  8.4 upbm affinity estimate (log intensity, higher = more binding, comparable within an allelic series)
22. AAATGGGA  8.46 upbm affinity estimate (log intensity, higher = more binding, comparable within an allelic series)
23. CAATATTC  8.48 upbm affinity estimate (log intensity, higher = more binding, comparable within an allelic series)
24. GTAGGTAA  8.54 upbm affinity estimate (log intensity, higher = more binding, comparable within an allelic series)
25. ACATTTAG  8.56 upbm affinity estimate (log intensity, higher = more binding, comparable within an allelic series)
26. ATTGGAAA  8.59 upbm affinity estimate (log intensity, higher = more binding, comparable within an allelic series)
27. CCTTTAAC  8.65 upbm affinity estimate (log intensity, higher = more binding, comparable within an allelic series)
28. AACTAAGT  8.92 upbm affinity estimate (log intensity, higher = more binding, comparable within an allelic series)
29. AAGACAAT  8.96 upbm affinity estimate (log intensity, higher = more binding, comparable within an allelic series)
30. CCGTATTA  9.27 upbm affinity estimate (log intensity, higher = more binding, comparable within an allelic series)
31. ACATAATA  9.89 upbm affinity estimate (log intensity, higher = more binding, comparable within an allelic series)
32. AATTGGTC  10.2 upbm affinity estimate (log intensity, higher = more binding, comparable within an allelic series)
33. ATTATTGA  10.8 upbm affinity estimate (log intensity, higher = more binding, comparable within an allelic series)
